Results on 15 molecules are retold here after PubChem BioAssay (NCI).

Molecules are shown by their SMILES. The panel holds about 83,000 compounds, 20% with a hit somewhere; the sample as a whole holds those more often.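 Compound tested at a single concentration for 48 hours in 96-well plates; a percent growth value below 10 was scored as active.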 A number with no mark means an inactive call. Active and inactive are the calls of the source.

Test systems include NCI-H23 lung; NCI-H226 lung; NCI-H322M lung; HOP-62 NSCLC; NCI-H460 lung; NCI-H522 lung; A549/ATCC NSCLC; 786-0 renal; COLO 205 colon.
Holding throughout (test): NCI-60 one-dose screen, 48 h (100 = growth as untreated, 0 = no growth, -100 = all killed)
Settings in all cases: 10 µM unless noted

With `Clc1cc2nc(-c3ccccc3)c(-c3ccccc3)nc2cc1Cl`, the growth with NCI-H23 lung is 79.6%; with NCI-H226 lung, 89.7%; in the experiment on NCI-H322M lung, 106%; in the experiment with HOP-62 NSCLC, 89.9%; in the experiment with NCI-H460 lung, 94.8%; in the experiment on NCI-H522 lung, 86.1%. Moreover, the figures for the growth in the experiment with A549/ATCC NSCLC, in the experiment with 786-0 renal and in the experiment on COLO 205 colon were 100%, 103% and 115%, respectively.

For the molecule `O=C1/C(=C/N2N=C(c3ccc(Cl)cc3)CC2c2ccccc2O)SC(=S)N1c1cccc(C(F)(F)F)c1` (stereo not given), the growth in the experiment with NCI-H23 lung was 53.8%; with NCI-H226 lung, 63.3%; in the experiment on NCI-H322M lung, 71.4%; in the experiment on HOP-62 NSCLC, 69.1%; in the experiment on NCI-H460 lung it was 44.6%; in the experiment with NCI-H522 lung it was 30.3%. The results for the growth in the experiment on A549/ATCC NSCLC, in the experiment on 786-0 renal and with COLO 205 colon were 38.6%, 66.4% and 71.2%, respectively.

Consider `ClCc1c(Cl)c(Cl)c(Cl)c(CCl)c1Cl`, for which the growth is 82.8% in the experiment on NCI-H23 lung; 35% with NCI-H226 lung; 94% in the experiment with NCI-H322M lung; -28.8% (active) with HOP-62 NSCLC; 73.8% with NCI-H460 lung; -64.6% (active) with NCI-H522 lung. The growth is 94.9% in the experiment with A549/ATCC NSCLC, 76.3% in the experiment on 786-0 renal and -87.4% (active) in the experiment with COLO 205 colon.

On to `C[C@@H]1CC2C3CCC4=CC(=O)C=C[C@]4(C)[C@@]3(Cl)[C@@H](O)C[C@]2(C)[C@@]1(OC(=O)c1ccco1)C(=O)CCl` (stereo not given in full), for which the growth was 66.5% with NCI-H23 lung; 62.8% in the experiment on NCI-H226 lung; 74.3% in the experiment with NCI-H322M lung; 94.4% with HOP-62 NSCLC; 62.1% in the experiment on NCI-H460 lung; 73.9% in the experiment with NCI-H522 lung. Further, the growth with A549/ATCC NSCLC was 33.6%; in the experiment with 786-0 renal, 80.5%; with COLO 205 colon it was 111%.

For the molecule `Cc1cc([N+](=O)[O-])c(C)cc1N`, the growth is 103% with NCI-H23 lung; 101% in the experiment on NCI-H226 lung; 107% in the experiment on NCI-H322M lung; 103% with HOP-62 NSCLC; 109% in the experiment with NCI-H460 lung; 77.5% in the experiment on NCI-H522 lung. The growth in the experiment with A549/ATCC NSCLC was 104%; in the experiment with 786-0 renal, 103%; in the experiment with COLO 205 colon, 121%.

`Brc1ccsc1Br`: the growth in the experiment on NCI-H23 lung was 107%; in the experiment with NCI-H226 lung, 104%; with NCI-H322M lung it was 125%; in the experiment on HOP-62 NSCLC it was 93.4%; in the experiment on NCI-H460 lung, 111%; in the experiment on NCI-H522 lung it was 95.9%. The growth in the experiment with A549/ATCC NSCLC was 105%; in the experiment with 786-0 renal it was 108%; in the experiment on COLO 205 colon, 103%.

As for `C[C@H](NC(=O)c1snnc1C1CC1)c1c(F)cccc1Cl`, the growth was 97.3% in the experiment with NCI-H23 lung; 96.1% in the experiment with NCI-H226 lung; 123% with NCI-H322M lung; 107% with HOP-62 NSCLC; 110% with NCI-H460 lung; 94.2% with NCI-H522 lung. Further, the results for the growth with A549/ATCC NSCLC, in the experiment with 786-0 renal and in the experiment with COLO 205 colon were 101%, 112% and 219%, respectively.

Consider `CC(=O)N1N=C(C2C(=O)N(C)C(=O)N(C)C2=O)CC1c1ccccc1C(=O)O` (stereo not given), for which the growth with NCI-H23 lung is 98.3%; in the experiment on NCI-H226 lung, 108%; in the experiment on NCI-H322M lung it was 97.1%; in the experiment on HOP-62 NSCLC, 97.2%; in the experiment with NCI-H460 lung it was 104%; in the experiment with NCI-H522 lung, 83.3%. Further, the growth with A549/ATCC NSCLC was 98.4%; in the experiment with 786-0 renal it was 98.2%; in the experiment on COLO 205 colon, 108%.

For the molecule `CCCCc1nc(Cl)c(C2CC(c3ccc(S(N)(=O)=O)cc3)=NN2c2cc(Cl)cc(Cl)c2)[nH]1` (stereo not given), the growth is 51.9% in the experiment with NCI-H23 lung; 39% with NCI-H226 lung; 77.7% in the experiment on NCI-H322M lung; 61.8% in the experiment with HOP-62 NSCLC; 13.9% with NCI-H460 lung; 22.7% with NCI-H522 lung. Also, the growth in the experiment on A549/ATCC NSCLC is 36.5%; in the experiment with 786-0 renal, 53.6%; with COLO 205 colon, 32.2%.

As for `O=C(/C=C/c1cn(-c2ccccc2)nc1-c1ccccc1)OCc1cn(-c2cccc([N+](=O)[O-])c2)nn1`, the growth with NCI-H23 lung is 91.4%; with NCI-H226 lung, 97.1%; with NCI-H322M lung, 94.7%; with HOP-62 NSCLC, 81.7%; in the experiment on NCI-H460 lung, 93.7%; in the experiment with NCI-H522 lung it was 60.4%. Moreover, the values for the growth in the experiment on A549/ATCC NSCLC, with 786-0 renal and with COLO 205 colon were 67.8%, 91.2% and 89.5%, respectively.

As for `CS(=O)(=O)c1ccc(C(=O)Nc2ccc(Cl)c(-c3ccccn3)c2)c(Cl)c1`, the growth with NCI-H23 lung was 27.3%; in the experiment with NCI-H226 lung it was 16.5%; in the experiment with NCI-H322M lung, 52%; in the experiment on HOP-62 NSCLC it was 36%; in the experiment on NCI-H460 lung, -46% (active); with NCI-H522 lung it was 2.48% (active). The growth is 26% in the experiment with A549/ATCC NSCLC, -41.2% (active) with 786-0 renal and 6.45% (active) in the experiment with COLO 205 colon.

As for `C=C1C[C@@]2(C)C(CC[C@]3(C)C2CC=C2C4CC(C)(C)C[C@@H](OC(=O)/C(C)=C\C)[C@]4(C(=O)O)CC[C@]23C)C(C)(C)C1=O` (stereo not given in full), the growth in the experiment on NCI-H23 lung is -45.6% (active); in the experiment with NCI-H226 lung, -72.8% (active); with NCI-H322M lung it was 46.7%; with HOP-62 NSCLC it was 25.9%; with NCI-H460 lung it was -37.2% (active); with NCI-H522 lung, -6.98% (active). The growth in the experiment on A549/ATCC NSCLC is -2.25% (active); in the experiment with 786-0 renal, -77.9% (active); in the experiment on COLO 205 colon it was -11.2% (active).

`NC(=O)c1ccc[n+](Cc2ccccc2)c1`: the growth in the experiment on NCI-H23 lung was 96.1%; in the experiment on NCI-H226 lung it was 102%; in the experiment on NCI-H322M lung it was 104%; with HOP-62 NSCLC, 127%; in the experiment on NCI-H460 lung, 108%; in the experiment with NCI-H522 lung it was 99.3%. The growth with A549/ATCC NSCLC is 94.3%; in the experiment on 786-0 renal it was 109%; in the experiment with COLO 205 colon, 112%.

On to `NC(=S)N1N=C(c2ccc(Cl)cc2)CC1c1cc2ccccc2[nH]c1=O` (stereo not given), for which the growth was 105% with NCI-H23 lung; 113% in the experiment with NCI-H226 lung; 97.2% in the experiment with NCI-H322M lung; 102% in the experiment with HOP-62 NSCLC; 108% in the experiment with NCI-H460 lung; 84.2% with NCI-H522 lung. Besides, the growth in the experiment on A549/ATCC NSCLC was 110%; in the experiment on 786-0 renal, 98%; in the experiment on COLO 205 colon, 115%.

Regarding `CCCCCCCCOC(=O)C(C)OC(=O)OCCOCCOC(=O)OC(C)C(=O)OCCCCCCCC` (stereo not given), the growth is 113% in the experiment with NCI-H23 lung; 102% with NCI-H226 lung; 92.4% in the experiment with NCI-H322M lung; 105% in the experiment on HOP-62 NSCLC; 107% with NCI-H460 lung; 114% in the experiment with NCI-H522 lung. Moreover, the growth in the experiment with A549/ATCC NSCLC is 102%; with 786-0 renal, 104%; in the experiment on COLO 205 colon, 119%.
